Data from PubChem BioAssay AID1159580 (chemical genetic matrix, 2015).
About 2,000 (36%) of roughly 5,500 compounds were called active. Roughly 18% stayed inconclusive and do not appear here. No stated cut-off is given here; in the data, active means normalized growth mostly below about 0.91 (no sharp cut-off); inconclusive means no clear call, values can overlap the other calls; inactive means mostly above about 0.92. This is one part of the list.

Experiment: chemical genetic growth profiling, strain panel (AID 1159580);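 further: tested at 20 µM; growth read once vehicle control cultures reached saturation at 30 °C; 1 = growth at the plate median or of vehicle wells; lower values mean less growth of the strain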
Conditions: S. cerevisiae deletion strains, growth OD

Measured: normalized growth

O=c1c(-c2cc(O)c(O)c(O)c2)coc2cc(O)c(O)c(O)c12
inactive: locus YAL030W, strain snc1, hits give low values 0.999 | locus YBL061C, strain skt5, hits give low values 0.94 | locus YBR009C, strain hhf1, hits give low values 0.975 | locus YBR021W, strain FUR4, hits give low values 1.03 | locus YBR171W, strain sec66, hits give low values 0.991 | locus YBR279W, strain paf1, hits give low values 0.97 | locus YCL011C, strain gbp2, hits give low values 0.979 | locus YCL016C, strain dcc1, hits give low values 0.99 | locus YCL061C, strain MRC1, hits give low values 0.97 | locus YCL069W, strain vba3, hits give low values 0.996 | locus YCR088W, strain abp1, hits give low values 1.03 | locus YDL005C, strain med2, hits give low values 1.02 | locus YDL040C, strain nat1, hits give low values 1.02 | locus YDL185W, strain tfp1, hits give low values 0.944 | locus YDL192W, strain arf1, hits give low values 0.927 | locus YDR001C, strain nth1, hits give low values 1.01 | locus YDR101C, strain arx1, hits give low values 0.918 | locus YDR159W, strain sac3, hits give low values 0.981 | locus YDR195W, strain ref2 0.993 | locus YDR297W, strain sur2, hits give low values 0.987 | locus YDR318W, strain mcm21, hits give low values 0.986 | locus YDR388W, hits give low values 0.983 | locus YDR392W, strain spt3, hits give low values 0.899 | locus YDR502C, strain sam2, hits give low values 0.931 | locus YEL003W, strain gim4, hits give low values 0.958 | locus YEL037C, strain rad23, hits give low values 0.937 | locus YEL061C, strain CIN8 (second series), hits give low values 1 | locus YER016W, strain bim1, hits give low values 1 | locus YER110C, hits give low values 1 | locus YER155C, strain BEM2 (second series), hits give low values 0.935 | locus YER155C, strain BEM2, hits give low values 0.991 | locus YER167W, strain BCK2, hits give low values 0.972 | locus YFR010W, strain ubp6, hits give low values 0.915 | locus YGL078C, strain dbp3, hits give low values 0.991 | locus YGL167C, strain pmr1, hits give low values 1 | locus YGL227W, strain vid30, hits give low values 1.05 | locus YGL240W, strain doc1, hits give low values 1.04 | locus YGR135W, strain pre9, hits give low values 0.917 | locus YGR252W, strain gcn5, hits give low values 0.853 | locus YHR013C, strain ard1, hits give low values 0.88 | locus YHR030C, strain SLT2, hits give low values 0.952 | locus YHR094C, strain hxt1, hits give low values 1.01 | locus YHR200W, strain rpn10, hits give low values 0.957 | locus YIL073C, strain SPO22, hits give low values 0.686 | locus YIL125W, strain kgd1, hits give low values 1 | locus YIR030C, strain dcg1, hits give low values 1 | locus YJL092W, strain hpr5, hits give low values 1.01 | locus YJL095W, strain BCK1 (second series), hits give low values 0.986 | locus YJL115W, strain asf1, hits give low values 1.01 | locus YJL129C, strain trk1, hits give low values 1.03 | locus YJL134W, strain LCB3, hits give low values 0.943 | locus YJL154C, strain vps35, hits give low values 1.01 | locus YJL164C, strain tpk1, hits give low values 0.949 | locus YJL166W, strain qcr8, hits give low values 0.921 | locus YJL168C, strain set2, hits give low values 0.982
active: locus YAL021C, strain ccr4, hits give low values 0.719 | locus YAL026C, strain drs2, hits give low values 0.876 | locus YBR023C, strain chs3, hits give low values 0.904 | locus YBR229C, strain ROT2, hits give low values 0.812 | locus YBR231C, strain swc5, hits give low values 0.826 | locus YCL029C, strain bik1, hits give low values 0.751 | locus YDL035C, strain GPR1, hits give low values 0.787 | locus YDL074C, strain BRE1, hits give low values 0.698 | locus YDL101C, strain DUN1, hits give low values 0.462 | locus YDL134C, strain PPH21, hits give low values 0.777 | locus YDR069C, strain doa4, hits give low values 0.746 | locus YDR137W, strain rgp1, hits give low values 0.716 | locus YDR162C, strain NBP2, hits give low values 0.632 | locus YDR334W, strain swr1, hits give low values 0.879 | locus YDR335W, strain msn5, hits give low values 0.885 | locus YEL061C, strain CIN8, hits give low values 0.878 | locus YER015W, strain faa2, hits give low values 0.919 | locus YER111C, strain swi4, hits give low values 0.731 | locus YGL086W, strain mad1, hits give low values 0.923 | locus YGL173C, strain kem1, hits give low values 0.872 | locus YGL248W, strain PDE1, hits give low values 0.851 | locus YGL253W, strain hxk2, hits give low values 0.878 | locus YGR078C, strain PAC10, hits give low values 0.817 | locus YGR229C, strain SMI1, hits give low values 0.328 | locus YHR027C, strain rpn1, hits give low values 0.893 | locus YHR079C, strain IRE1 (second series), hits give low values 0.922 | locus YHR129C, strain ARP1, hits give low values 0.869 | locus YHR142W, strain chs7, hits give low values 0.808 | locus YIL066C, strain RNR3, hits give low values 0.774 | locus YJL095W, strain BCK1, hits give low values 0.331 | locus YJL187C, strain SWE1 (second series), hits give low values 0.282
